Data from PubChem BioAssay.
Values without a mark were called inactive. How the calls were made is not given here.

Target: Pantothenate synthetase (Mycobacterium tuberculosis (strain ATCC 25618 / H37Rv)) (UniProt P9WIL5)
Test: Recombinant Mtb pantothenate synthetase (PanC) inhibitors, coupled enzyme, confirmatory (AID 375);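 further: 0% = full reaction with vehicle and 100% = no enzyme background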
Conditions: coupled enzyme assay; at 10 µM, active compounds read high

Pantothenate synthetase (Mycobacterium tuberculosis (strain ATCC 25618 / H37Rv)), sequence (P9WIL5 whole entry, looked up): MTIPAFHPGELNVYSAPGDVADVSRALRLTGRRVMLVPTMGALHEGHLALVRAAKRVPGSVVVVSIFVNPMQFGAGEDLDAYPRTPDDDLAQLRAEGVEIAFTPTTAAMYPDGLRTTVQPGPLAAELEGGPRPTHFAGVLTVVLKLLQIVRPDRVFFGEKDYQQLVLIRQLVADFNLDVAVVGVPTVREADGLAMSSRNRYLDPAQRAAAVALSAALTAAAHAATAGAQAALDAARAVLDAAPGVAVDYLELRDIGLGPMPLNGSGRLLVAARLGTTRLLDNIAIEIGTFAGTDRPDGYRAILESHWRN

Row | Structure (SMILES) | inhibition [%]
1 | Cc1ccc(-c2nnn(CC(=O)NC3CC4CCC3C4)n2)cc1 (stereo not given) | 4
2 | OCc1nc(CO)n(Cc2ccccc2)n1 | 0
3 | CC1N=C2c3ccccc3N=C(SCc3cc(=O)n4cc(Cl)ccc4n3)N2C1=O (stereo not given) | 2
4 | O=C(Cn1ccc2ccccc2c1=O)NCCC(=O)N1CCN(C(=O)c2ccco2)CC1 | 9
5 | COCC(=O)Nc1c(C(=O)Nc2ccccc2OC)oc2ccccc12 | 1
6 | O=C(Nc1ccccc1)c1ccc(NCC2CCCO2)c(S(=O)(=O)N2CCOCC2)c1 (stereo not given) | 0
7 | COc1ccc(CCN(C)CCCC(C#N)(c2cc(OC)c(OC)c(OC)c2)C(C)C)cc1OC (stereo not given) | 0
8 | Cc1ccc(O)c(NC(=O)COc2cc(C)ccc2C)c1 | 0
9 | Cc1ccnc(SCCn2c(N3CCCCC3)nc3c2c(=O)n(C)c(=O)n3C)n1 | 0
10 | COc1ccc(-c2noc(CCCOc3ccccc3)n2)cc1OC | 7
11 | CCn1c(=O)cc(SCC(=O)NCC2CCCO2)c2ccccc21 (stereo not given) | 6
12 | COc1cccc(NC(=O)N2CCN(c3cccc(C)c3C)CC2)c1 | 0
13 | O=C1CC(c2ccsc2)c2cc3c(cc2N1)OCCO3 (stereo not given) | 0
14 | COC(=O)c1ccc(CSc2nc3ccccc3c(=O)n2Cc2ccco2)o1 | 6
15 | COc1ccc(N2CCN(Cc3nc4c(c(=O)[nH]c(=O)n4C)n3CC(C)=O)CC2)cc1 | 0
16 | COc1ccccc1-c1nc(SCc2ccccn2)n[nH]1 | 0
17 | CCC(C)NC(=O)CSC1=Nc2ccccc2C2=NC(CC(=O)NCc3ccccc3)C(=O)N12 (stereo not given) | 0
18 | CCCCC(=O)NCCc1cc2ccc(OC)cc2[nH]c1=O | 0
19 | CCSc1nc2c(c(=O)n1CC)SC(C)C2 (stereo not given) | 0
20 | O=C(NCc1cccnc1)c1cccc(C(F)(F)F)c1 | 1

Row | Structure (SMILES) | inhibition [%]
21 | Cc1cc(S(=O)(=O)N(Cc2ccccc2)Cc2ccc(N(C)C)cc2)ccc1-n1cnnn1 | 0
22 | C/C(=N\O)C(=O)NCCCNCCCN(C)C | 2
23 | CN(C)c1ccc(C=Nc2ccc(N(C)C)cc2)cc1 | 0
24 | Cc1oc(-c2ccccc2)cc1C(N)=O | 0
25 | CC(C)C[C@H](NC(=O)[C@@H]1O[C@H]1C(=O)O)C(=O)NCCCCN=C(N)N | 1
26 | CCOC(=O)N1CCN(C(=O)c2ccc(N3C(=O)CCC3=O)cc2)CC1 | 0
27 | Cc1c(C(=O)NCc2ccoc2)oc2ccc3c(c12)C(=O)CC(C)(C)O3 | 2
28 | Cc1c(NC(=O)C(C)OC(=O)C(NC(=O)c2ccco2)C(C)C)c(=O)n(-c2ccccc2)n1C (stereo not given) | 8
29 | Cc1ccccc1CN1CCN(CC(=O)NCc2ccco2)C1=O | 0
30 | CCCS(=O)(=O)N1CCN(C(=O)c2cccs2)CC1 | 0
31 | COc1ccc(OCC(=O)Nc2ccc(N3CCOCC3)c(Cl)c2)cc1 | 0
32 | COc1cccc(Oc2ccc(N)cc2)c1 | 0
33 | O=C(Nc1ncc(Br)s1)C1CCCN1S(=O)(=O)c1cccc2cccnc12 (stereo not given) | 0
34 | O=C(CSc1nnc(-c2ccncc2)n1-c1ccc(F)cc1)NC(=O)NCc1ccco1 | 0
35 | Cc1nc(Sc2cccn2C)c(C(F)(F)F)c(=O)[nH]1 | 0
36 | Cc1ccc(C)c(N2CCN(C(=O)c3ccc(CS(=O)(=O)c4ccccc4C)o3)CC2)c1 | 8
37 | O=C(NCCCN1CCOCC1)C1CC(=O)N(CCc2ccccc2)C1 (stereo not given) | 4
38 | O=C(O)CCc1ccc(-c2cccs2)n1NC(=O)c1ccccc1Br | 0
39 | Cn1c(=O)[nH]c(=O)c2c1nc(N1CCNCC1)n2CCOc1ccccc1 | 0
40 | Cc1nn(-c2ccccc2)c2c1C(=O)NC(=O)C(C)(C)C2 | 0
